The results in this text go back to PubChem BioAssay AID624059 (National Center for Advancing Translational Sciences (NCATS), 2012).

Unmarked numbers belong to inactive results. Calls of active or inactive are those of the source. Calls follow the shape of the dose curve; as a rule, active = well fitted curve in the direction sought with a large enough effect; inactive = no such curve, though single readings can be large or run the other way.

The test in a line: qHTS for Inhibitors of Mutant Isocitrate Dehydrogenase 1 (IDH1): U87 Cytotoxicity Assay for Probe SAR. The conditions noted are these: U87MG-IDH1 R132H viability, CellTiter-Glo luminescence, 72 h; series mostly up to 22.1 µM; activity change, negative = cytotoxicity: at the top concentration. From the text:
Malignant glioblastomas (WHO grade IV), including primary and secondary glioblastomas, are among the most lethal with a median survival of one year, and unfortunately they are also the most prevalent type of brain tumors. By and large the standard of care of gliomas remains the use of the oral alkylating agent temozolomide and radiotherapy following surgical tumor resection. There is an urgent unmet medical need for novel therapeutics for gliomas. IDH mutations occur in up to 70% of grade II-IV secondary glioblastomas, and IDH1 R132H is the most prevalent mutation. […] Wild-type (WT) IDH1 catalyzes the conversion of isocitrate to -ketoglutarate with the concomitant reduction of NADP+ to NADPH. In contrast, IDH1 R132H catalyzes the conversion of alpha-ketoglutarate to 2-hydroxyglutarate (2-HG) with the concomitant oxidation of NADPH to NADP+ [5]. Recently, a second significant advancement for the field was the finding that IDH is an oncogene, and that its metabolic product 2-HG may contribute to the pathogenesis of IDH-mutated cancers. […] Although this link to cancer is tantalizing, the direct evidence of how 2-HG drives pathogenesis of gliomas and AML remains a subject of further research. The goal of this cell assay is to identify whether the small-molecule inhibitors of IDH1 R132H are cytotoxic in U87MG-IDH1 R132H cells. Compounds were screened as concentration-titration series that ranged from 50 microM to 14 nM. NIH Molecular Libraries Probe Production Network [MLPCN] NIH Chemical Genomics Center [NCGC] MLSCN Grant: R03 DA032129 PI Name: Dr. Lenny Dang
Cells were dispensed into 96-well black solid bottom plates at 2500 cells/well (RPMI medium with 10% FBS). The plates were incubated overnight at 37 °C and 5% CO2. The media was aspirated off and fresh media (RPMI and 10% FBS) with compounds in 7-point dose response was added. The plates were incubated for 48 hours at 37 °C and 5% CO2. From each well 100 microL was removed and used for LC-MS analysis to quantitate the amount of 2-HG product. The remaining cells/media were incubated for 24 additional hours at which point 100 uL of Cell Titer Glo (Promega) was added. The plates were shaken for 10 minutes and then incubated at room temperature for 20 minutes. The luminescence was read on the ViewLux in end-point mode (0.5 sec). Concentration-response curves were fitted to the signals arising from the resulting selective ion monitoring. The concentration-response curves were then classified based on curve quality (r2), response magnitude and degree of measured activity, and compounds were subsequently categorized based on their curve class. […] Keywords: Isocitrate dehydrogenase, IDH1, IDH1 R132H, 2-HG, 2-hydroxyglutarate, AML, glioma, MLSMR, MLPCN, NIH Roadmap, qHTS, NCGC
For `COc1ccc(N(C(=O)Cn2cnc3ccccc32)C(C(=O)NC2CCCCC2)c2ccccc2)cc1` (stereo not drawn), the “activity change, negative = cytotoxicity” value is -6.32% [at 30 µM].

In the case of `COc1cccc(N(C(=O)Cc2cccs2)C(C(=O)NC2CCCC2)c2ccccc2)c1` (stereo not drawn), the “activity change, negative = cytotoxicity” value was -9% [at 50 µM].

For `Cc1ccccc1C(C(=O)NC1CCCCC1)N(C(=O)CNS(=O)(=O)c1ccccc1)c1cccc(F)c1` (stereo not drawn), the Potency is 10.1 µM (active).

As for `Cc1ccccc1C(C(=O)NC1CCCC1)N(C(=O)Cc1cccs1)c1ccccc1F` (stereo not drawn), the “activity change, negative = cytotoxicity” value is -40% [at 50 µM].

`Cc1ccccc1C(C(=O)NC(C)(C)C)N(C(=O)Cc1cccs1)c1cccc(F)c1` (stereo not drawn): the “activity change, negative = cytotoxicity” value is -14.4%.

For `COc1ccc(N(C(=O)C2COc3ccccc3O2)C(C(=O)NC2CCCCC2)c2ccccc2)cc1OC` (stereo not drawn), the “activity change, negative = cytotoxicity” value was -23.5% [at 30 µM].

With `Cc1ccccc1C(C(=O)NC1CCCC1)N(C(=O)Cn1cnc2ccccc21)c1cccc(F)c1` (stereo not drawn), the “activity change, negative = cytotoxicity” value is 18.6%.

In the case of `Cc1ccccc1C(C(=O)NC1CCCCC1)N(C(=O)c1ccccn1)c1cccc(F)c1` (stereo not drawn), the Potency is 11.8 µM (active).

For `Cc1nc(C)c(C(=O)N(c2cccc(F)c2)C(C(=O)NC2CCCCC2)c2ccccc2)s1` (stereo not drawn), the “activity change, negative = cytotoxicity” value is -12.4%.

Regarding `O=C(NC1CCCC1)C(c1ccccc1)N(C(=O)Cc1cccs1)c1cccc(F)c1` (stereo not drawn), the “activity change, negative = cytotoxicity” value was -5.77% [at 50 µM].

With `COc1cccc(C(C(=O)NC2CCCCC2)N(C(=O)c2cccs2)c2ccc3c(c2)OCO3)c1` (stereo not drawn), the “activity change, negative = cytotoxicity” value is -30.4% [at 30 µM].

As to `Cc1ccccc1C(C(=O)NC1CCCC1)N(C(=O)Cc1cccs1)c1cccc(F)c1` (stereo not drawn), the “activity change, negative = cytotoxicity” value was 6.51%.

In the case of `Cc1ccccc1C(C(=O)NC1CCCCC1)N(C(=O)Cc1cccs1)c1cccc(F)c1` (stereo not drawn), the “activity change, negative = cytotoxicity” value is -21.8% [at 10.3 µM].
